Screening data (PubChem BioAssay)
RORgamma inh: ROR gamma (mouse) transcription inhibition. P51450. Drosophila S2 Gal4-RORgamma UAS-luciferase reporter, 20 h. Potency, µM (doses to about 53.6 µM), for the others: at the highest dose activity change, negative = inhibition, most hits filed as inhibitors. hit rate 5.4% among 310,000. AID 2551; also: potency is read from the fitted curve at half-maximal effect; nearly all actives have a fitted effect of over 60% in size
Target sequence (P51450 whole entry, looked up, the tested form may be a part): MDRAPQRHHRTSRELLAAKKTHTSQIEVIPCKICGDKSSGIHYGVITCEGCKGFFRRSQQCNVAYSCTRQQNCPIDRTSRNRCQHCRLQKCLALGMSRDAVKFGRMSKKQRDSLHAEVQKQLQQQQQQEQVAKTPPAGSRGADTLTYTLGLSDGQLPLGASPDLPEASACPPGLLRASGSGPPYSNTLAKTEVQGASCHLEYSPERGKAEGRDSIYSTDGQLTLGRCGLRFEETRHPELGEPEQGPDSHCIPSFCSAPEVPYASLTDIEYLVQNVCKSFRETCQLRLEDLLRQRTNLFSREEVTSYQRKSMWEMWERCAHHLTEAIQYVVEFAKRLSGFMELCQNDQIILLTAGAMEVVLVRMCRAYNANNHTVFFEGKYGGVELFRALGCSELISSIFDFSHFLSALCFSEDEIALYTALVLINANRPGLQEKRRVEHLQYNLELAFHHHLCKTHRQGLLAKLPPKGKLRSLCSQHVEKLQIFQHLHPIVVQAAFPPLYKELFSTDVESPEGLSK
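Stably transfected Drosophila Schneider cells are the test system, with ROR gamma fused to Gal4 and luciferase under UAS control; luminescence is read after 20 hr of 700 uM copper sulfate induction at ambient temperature.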
TDP1 cell CPT: growth inhibition of DT40 Tdp1-/-;hTDP1 cells with camptothecin (screen for TDP1 inhibitors) | Potency, µM (titrated, usually from 46.2 µM), for inactives: at the top dose activity change, negative = growth inhibition, hits mostly inhibitors | hit rate 12% among 420,000 | chicken DT40 Tdp1-/-;hTDP1 cells + 20 nM CPT, ATP luminescence, 48 h; also: potency is read from the fitted curve at half-maximal effect; nearly all actives have a fitted effect of over 55% in size
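Chicken DT40 Tdp1-/- cells stably complemented with human TDP1 were seeded at 400 cells/well in medium containing 20 nM camptothecin, exposed to pin-transferred compounds, and grown at 37 °C for at least 48 hr. Viability was read as ATP luminescence.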
IL1B secr inh: inhibitors of inflammasome signaling (IL-1 beta secretion); AID 743279; activity change, % at 57.5 µM; THP-1 LPS/ATP IL-1B secretion, AlphaLISA, 16 h; active compounds read low; hit rate 4.7% among 360,000; in the data active = activity change below about -50%; inconclusive = mostly about -30% to -49%
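THP-1 cells pretreated 1 hr with compounds (up to 57.5 uM final), then stimulated with LPS (250 ng/mL final) plus ATP (1.25 mM final); secreted IL-1B measured by AlphaLISA after 16 hr, decreased signal indicating inhibition.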
ELG1 repair inh: inhibitors of ELG1-dependent DNA repair in HEK293T cells; HEK293T ELG1-luciferase reporter, luminescence, 16 h; DNA damage induced by 5-fluorouridine; Potency, µM (top dose mostly 46.1 µM), for inactives: top-dose activity change, negative = inhibition, hits mostly inhibitors; hit rate 2.3% among 330,000; also: potency is read from the fitted curve at half-maximal effect; nearly all actives have a fitted effect of over 55% in size
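HEK293T cells expressing luciferase-tagged ELG1 (2,000/well) received 5-Fluorouridine plus compound or DMSO for 16 hr at 37 °C. Luciferase was read by ONE-Glo luminescence after 30 min at room temperature.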
TDP1 cell noCPT: qHTS for Inhibitors of human tyrosyl-DNA phosphodiesterase 1 (TDP1): qHTS in cells in absence of CPT. DT40 Tdp1-/- hTDP1 cells, no CPT, ATP luminescence, 48 h. Potency, µM (highest dose often 46.2 µM), for inactives: at the highest dose activity change, negative = growth inhibition, usual class: inhibitors. hit rate 15% among 420,000; also: potency is read from the fitted curve at half-maximal effect; nearly all actives have a fitted effect of over 55% in size
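Luminescent ATP content (CellTiter-Glo) served as the growth readout. Knockout chicken DT40 cells expressing human TDP1 were exposed to compounds without camptothecin for a minimum 48 hr at 37 °C.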
Gal4-VP16 FLuc: inhibits Gal4-VP16 luciferase reporter, ROR gamma counter-screen; Drosophila S2 Gal4-VP16 UAS-luciferase, luminescence, 20 h; Potency, µM (titrated, usually from 53.6 µM), for the others: at the top dose activity, negative = inhibition, usual class: inhibitors; hit rate 3.5% among 310,000;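 also: Gal4-VP16 expression switched on by copper sulfate through the metallothionein promoter; potency is read from the fitted curve at half-maximal effect; nearly all actives have a fitted effect of over 50% in size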
An asterisk follows results filed as active; ? = inconclusive; . = not tested or not shown; [ ] = remark or other dose. In the library only some 21% were active in any assay of this set; here they are far more common. Unless noted, calls follow the shape of the dose curve; as a rule, active = well fitted curve in the direction sought with a large enough effect; inconclusive = small, poorly fitted or top-dose-only effect, or another doubt; inactive = no such curve, though single readings can be large; an effect the other way counts as inactive or inconclusive. % is scaled to controls: 0 for no effect and ±100 for the full control effect.

SMILES | RORgamma inh | TDP1 cell CPT | IL1B secr inh | ELG1 repair inh | TDP1 cell noCPT | Gal4-VP16 FLuc
CC1C(=O)OC2C(O)C34C5OC(=O)[C@@]3(OC3OC(=O)[C@H](O)[C@]34C(C(C)(C)C)C5O)[C@]12O (stereo partly specified) | 15% | 16% | . | . | 5% | -1%
CN1C[C@H](CO)C=C2c3cccc4[nH]cc(c34)C[C@H]21 | 7% | 3.7µM* | -11 | 8% | ? | -2%
O=C(/C=C/c1ccc(Cl)cc1)N[C@@]12CCC(=O)[C@@H]3Oc4c(O)ccc5c4[C@@]31CCN(CC1CC1)C2C5 | . | 13µM* | . | . | 10µM* | .
CCN(CC)C(=O)c1ccc(NC(=O)Cn2nc(-c3ccc(C)cc3)c3ccccc3c2=O)cc1 | . | 3% | . | . | -20% | .
O=C(O)CCCCCCNC1c2ccccc2CCc2ccccc21 | . | -3% | . | . | 2% | .
CN1CCC2(CC1)N=C(c1ccc(F)cc1)C(=S)N2 | 13µM* | 20% | -22 | 17% | 2% | 1%
COc1cc(C2c3cc4c(cc3C(O)C3COC(=O)C23)OCO4)cc(OC)c1O (stereo unspecified) | -13% | 0.26µM* | . | . | 0.21µM* | -12%
CSC(=Nc1ccccc1)c1c(O)n(C)c(=O)n(C)c1=O | ? | -12% | 8 | ? | -8% | -11%
Cc1ccc(CNCc2c(C(=O)O)n(Cc3ccccc3C)c3cc(C)ccc23)cc1 | . | ? | . | . | 7.3µM* | .
O=C(Nc1ccccc1)N1CC[C@@]2(CCCNC2)C1 | -34% | -14% | . | . | 4% | 6%
Cc1ccc(C(=O)O)cc1N=Nc1c(O)[nH]c(=O)[nH]c1=O | 1% | 5% | -21 | 2% | -6% | -13%
COc1cc(/C=C/[N+](=O)[O-])ccc1O | 4.5µM* | 8.2µM* | -65* | 23µM* | 9.2µM* | 3.2µM*
Cc1ccc(N2CC(C(=O)Nc3cc(S(=O)(=O)N4CCCCC4)ccc3C)CC2=O)cc1 (stereo unspecified) | . | ? | -20 | . | 5.8µM* | .
O=C(Oc1ccccc1)N1CCC2(CCCN(Cc3ccccc3)C2)CC1 | -8% | 4% | . | . | ? | -6%
CCC(=NC(C)c1ccccc1)c1c(O)n(C)c(=O)n(C)c1=O (stereo unspecified) | ? | 21µM* | -26 | ? | 7.3µM* | 13µM*
CN1C2CC(=O)CC1C(O)C2 (stereo unspecified) | -5% | . | . | . | . | -5%
COC(=O)C1=C(c2ccc(OC(F)(F)F)cc2)C[C@@H]2CC[C@H]1N2C(=O)NC1Cc2ccccc2C1 | . | 23µM* | -23 | -12% | ? | .
CC(=O)NCC1=C(c2cccc3ccccc23)C[C@@H]2CC[C@H]1N2Cc1ccco1 | . | ? | -11 | . | ? | .
O=C(C1CCN(S(=O)(=O)c2ccc(Br)s2)CC1)N1CCN(c2cccc(C(F)(F)F)c2)CC1 | . | 23µM* | . | . | 6.5µM* | .
O=c1[nH]c(=S)n(CCC2=CCCCC2)c(O)c1/C=N/Nc1ccccc1 | 18% | -9% | 0 | ? | -5% | 0%
CC(C)(COCC1CO1)COCC1CO1 (stereo unspecified) | -1% | . | . | . | . | -21%
O=C(Nc1ccc(Cl)cc1C(=O)c1ccccc1)c1ccccc1Br | . | ? | . | . | 2.9µM* | .
CCC(C)NC(=O)CCC(=O)OC1O[C@H]2OC3(C)CC[C@H]4[C@H](C)CCC(C1C)C24OO3 (stereo partly specified) | 0% | 0.21µM* | ? | ? | 0.18µM* | 3%
CC(=O)Nc1ccc(S(=O)(=O)N2CCSC2c2ccc(C)cc2)cc1 (stereo unspecified) | 20% | -21% | -2 | 16µM* | -6% | -1%
CCCCn1nnnc1C(c1ccc(OC)cc1)N1CCC2(CC1)C(=O)NCN2c1ccccc1 (stereo unspecified) | . | 18µM* | -13 | . | ? | .
SMILES | RORgamma inh | TDP1 cell CPT | IL1B secr inh | ELG1 repair inh | TDP1 cell noCPT | Gal4-VP16 FLuc
O[C@@H]1CCCN2C[C@@H](O)[C@@H](O)C12 (stereo partly specified) | . | -4%[166 µM] | . | . | -2%[166 µM] | .
FC(F)(F)c1ccc2c(c1)nnn2C1CCN(Cc2nnnn2Cc2ccccc2)CC1 | 37% | ? | ? | ? | ? | -15%
O=C(c1ccccc1F)c1cn(Cc2ccccc2)c2ccccc12 | ? | ? | -6 | -2% | ? | -22%
COc1ccc(C2=NCC(=S)Nc3ccc(Cl)cc32)cc1OC | . | -13% | 45 | . | ? | .
Clc1cccc(C2NCc3ccccc3-n3cccc32)c1 (stereo unspecified) | 21% | ? | 17 | ? | ? | -1%
ClCCN(CCCl)c1ccc(C2=NCCc3ccccc32)cc1 | . | 23µM* | -78* | . | ? | .
CC(C)NCC(O)c1ccccc1Cl (stereo unspecified) | -1% | 16% | . | . | -2% | -4%
Fc1ccc2c(c1)nnn2C1CCN(Cc2nnnn2C2CCCCC2)CC1 | 26% | -4% | -9 | -15% | -20% | 0%
COc1cc(CN=C(C)c2c(O)n(C3CCCCC3)c(=O)[nH]c2=O)cc(OC)c1 | 16% | ? | -23 | ? | 23µM* | -7%
O=C(Nc1ccccc1[N+](=O)[O-])c1ccc(S(=O)(=O)N2CCCC2)cc1 | ? | -23% | ? | -1% | -28% | 6%
CCCc1cc(N2CCN(c3ccc(OC)cc3)CC2)n2cnnc2n1 | . | 16µM* | . | . | 12µM* | .
CC(C)N1C(=O)/C(=C/C=C/c2ccco2)C(=O)N(Cc2ccco2)C1=O | ? | 16µM* | -106* | ? | 15µM* | ?
CCC(=Nc1ccccc1N)c1c(O)[nH]c(=O)[nH]c1=O | -5% | 0% | 7 | ? | 8% | 7%
